# The supplement of paper PMC4466140
# What was measured:
# Assay in all cases: SPOT peptide array binding signal intensity (averaged, normalized) (arbitrary units (background-subtracted, floor 0; scale differs between SH3 domains)); higher = stronger binding of the SH3 domain to the peptide
# [1] = target: AgAbp1
# How it was run: (§1)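 GST-fused SH3 domains, from four yeast species, were produced in E. coli BL21(DE3) and captured on glutathione Sepharose. Membranes of cellulose carrying synthetic 15-mer peptides, in which cysteines had been replaced by serines, were exposed to each domain at 10 μg/ml overnight at 4°C in TBS-based blocking buffer. After anti-GST antibody, an HRP anti-mouse secondary and luminol, spots were imaged and quantified using Genespotter. Binding signal is normalized and background-subtracted spot intensity, averaged over replicates, in arbitrary units that differ between domains.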
# [2] = target: AgBbc1
# How it was run: as §1
# [3] = target: AgBem1-D1
# How it was run: as §1
# [4] = target: AgBzz1-D1
# How it was run: as §1
# [5] = target: AgBzz1-D2
# How it was run: as §1
# [6] = target: AgCyk3
# How it was run: as §1
# [7] = target: AgFus1
# How it was run: as §1
# [8] = target: AgHof1
# How it was run: as §1
# [9] = target: AgHse1
# How it was run: as §1
# [10] = target: AgLsb1
# How it was run: as §1
# [11] = target: AgLsb4
# How it was run: as §1
# [12] = target: AgMyo5
# How it was run: as §1
# [13] = target: AgNbp2
# How it was run: as §1
# [14] = target: AgRvs167
# How it was run: as §1
# [15] = target: AgSho1
# How it was run: as §1
# [16] = target: AgSla1-D1-D2
# How it was run: as §1
# [17] = target: AgSla1-D3
# How it was run: as §1
# [18] = target: CaAbp1-D1
# How it was run: as §1
# [19] = target: CaAbp1-D2
# How it was run: as §1
# [20] = target: CaBbc1
# How it was run: as §1
# [21] = target: CaBem1-D1
# How it was run: as §1
# [22] = target: CaBzz1-D1
# How it was run: as §1
# [23] = target: CaBzz1-D2
# How it was run: as §1
# [24] = target: CaCyk3
# How it was run: as §1
# [25] = target: CaFus1
# How it was run: as §1
# [26] = target: CaHof1
# How it was run: as §1
# [27] = target: CaHse1
# How it was run: as §1
# [28] = target: CaLsb1
# How it was run: as §1
# [29] = target: CaLsb4
# How it was run: as §1
# [30] = target: CaMyo5
# How it was run: as §1
# [31] = target: CaNbp2
# How it was run: as §1
# [32] = target: CaRvs167
# How it was run: as §1
# [33] = target: CaRvs167-3
# How it was run: as §1
# [34] = target: CaSho1
# How it was run: as §1
# [35] = target: CaSla1-D1-D2
# How it was run: as §1
# [36] = target: CaSla1-D3
# How it was run: as §1
# [37] = target: ScAbp1
# How it was run: as §1
# [38] = target: ScBbc1
# How it was run: as §1
# [39] = target: ScBem1-D1
# How it was run: as §1
# [40] = target: ScBzz1-D1
# How it was run: as §1
# [41] = target: ScBzz1-D2
# How it was run: as §1
# [42] = target: ScCyk3
# How it was run: as §1
# [43] = target: ScFus1
# How it was run: as §1
# [44] = target: ScHof1
# How it was run: as §1
# [45] = target: ScHse1
# How it was run: as §1
# [46] = target: ScLsb1
# How it was run: as §1
# [47] = target: ScLsb2
# How it was run: as §1
# [48] = target: ScLsb3
# How it was run: as §1
# [49] = target: ScLsb4
# How it was run: as §1
# [50] = target: ScMyo3
# How it was run: as §1
# [51] = target: ScMyo5
# How it was run: as §1
# [52] = target: ScNbp2
# How it was run: as §1
# [53] = target: ScPex13
# How it was run: as §1
# [54] = target: ScRvs167
# How it was run: as §1
# [55] = target: ScSho1
# How it was run: as §1
# [56] = target: ScSla1-D1-D2
# How it was run: as §1
# [57] = target: ScSla1-D3
# How it was run: as §1
# [58] = target: SpAbp1-D1
# How it was run: as §1
# [59] = target: SpBbc1
# How it was run: as §1
# [60] = target: SpBzz1-D1
# How it was run: as §1
# [61] = target: SpBzz1-D2
# How it was run: as §1
# [62] = target: SpCyk3
# How it was run: as §1
# [63] = target: SpHof1
# How it was run: as §1
# [64] = target: SpHof1-2
# How it was run: as §1
# [65] = target: SpHof1-3
# How it was run: as §1
# [66] = target: SpHse1
# How it was run: as §1
# [67] = target: SpLsb1
# How it was run: as §1
# [68] = target: SpLsb4
# How it was run: as §1
# [69] = target: SpMyo1
# How it was run: as §1
# [70] = target: SpNbp2
# How it was run: as §1
# [71] = target: SpPex13
# How it was run: as §1
# [72] = target: SpRvs167
# How it was run: as §1
# [73] = target: SpSla1-D1-D2
# How it was run: as §1
# [74] = target: SpSla1-D3
# How it was run: as §1
binder,measurement,setting,value
QGYPRQPQRPQRYHP,SPOT peptide array binding signal intensity,[1],15.5
same,SPOT peptide array binding signal intensity,[2],187
same,SPOT peptide array binding signal intensity,[3],≤ 0
same,SPOT peptide array binding signal intensity,[4],8
same,SPOT peptide array binding signal intensity,[5],22.5
same,SPOT peptide array binding signal intensity,[6],≤ 0
same,SPOT peptide array binding signal intensity,[7],≤ 0
same,SPOT peptide array binding signal intensity,[8],0.5
same,SPOT peptide array binding signal intensity,[9],17.5
same,SPOT peptide array binding signal intensity,[10],≤ 0
same,SPOT peptide array binding signal intensity,[11],47
same,SPOT peptide array binding signal intensity,[12],≤ 0
same,SPOT peptide array binding signal intensity,[13],≤ 0
same,SPOT peptide array binding signal intensity,[14],0.333
same,SPOT peptide array binding signal intensity,[15],≤ 0
same,SPOT peptide array binding signal intensity,[16],2
same,SPOT peptide array binding signal intensity,[17],≤ 0
same,SPOT peptide array binding signal intensity,[18],25.5
same,SPOT peptide array binding signal intensity,[19],11
same,SPOT peptide array binding signal intensity,[20],329
same,SPOT peptide array binding signal intensity,[21],15
same,SPOT peptide array binding signal intensity,[22],144
same,SPOT peptide array binding signal intensity,[23],32.5
same,SPOT peptide array binding signal intensity,[24],13
same,SPOT peptide array binding signal intensity,[25],≤ 0
same,SPOT peptide array binding signal intensity,[26],≤ 0
same,SPOT peptide array binding signal intensity,[27],≤ 0
same,SPOT peptide array binding signal intensity,[28],≤ 0
same,SPOT peptide array binding signal intensity,[29],1180
same,SPOT peptide array binding signal intensity,[30],≤ 0
same,SPOT peptide array binding signal intensity,[31],≤ 0
same,SPOT peptide array binding signal intensity,[32],2.5
same,SPOT peptide array binding signal intensity,[33],≤ 0
same,SPOT peptide array binding signal intensity,[34],12.5
same,SPOT peptide array binding signal intensity,[35],≤ 0
same,SPOT peptide array binding signal intensity,[36],≤ 0
same,SPOT peptide array binding signal intensity,[37],10
same,SPOT peptide array binding signal intensity,[38],40.2
same,SPOT peptide array binding signal intensity,[39],2.5
same,SPOT peptide array binding signal intensity,[40],≤ 0
same,SPOT peptide array binding signal intensity,[41],11
same,SPOT peptide array binding signal intensity,[42],≤ 0
same,SPOT peptide array binding signal intensity,[43],≤ 0
same,SPOT peptide array binding signal intensity,[44],0.75
same,SPOT peptide array binding signal intensity,[45],≤ 0
same,SPOT peptide array binding signal intensity,[46],9.5
same,SPOT peptide array binding signal intensity,[47],≤ 0
same,SPOT peptide array binding signal intensity,[48],1040
same,SPOT peptide array binding signal intensity,[49],25
same,SPOT peptide array binding signal intensity,[50],≤ 0
same,SPOT peptide array binding signal intensity,[51],≤ 0
same,SPOT peptide array binding signal intensity,[52],3.5
same,SPOT peptide array binding signal intensity,[53],29.5
same,SPOT peptide array binding signal intensity,[54],≤ 0
same,SPOT peptide array binding signal intensity,[55],16
same,SPOT peptide array binding signal intensity,[56],12
same,SPOT peptide array binding signal intensity,[57],≤ 0
same,SPOT peptide array binding signal intensity,[58],≤ 0
same,SPOT peptide array binding signal intensity,[59],3.5
same,SPOT peptide array binding signal intensity,[60],226
same,SPOT peptide array binding signal intensity,[61],0.5
same,SPOT peptide array binding signal intensity,[62],≤ 0
same,SPOT peptide array binding signal intensity,[63],5
same,SPOT peptide array binding signal intensity,[64],≤ 0
same,SPOT peptide array binding signal intensity,[65],0.5
same,SPOT peptide array binding signal intensity,[66],2
same,SPOT peptide array binding signal intensity,[67],4
same,SPOT peptide array binding signal intensity,[68],1230
same,SPOT peptide array binding signal intensity,[69],≤ 0
same,SPOT peptide array binding signal intensity,[70],≤ 0
same,SPOT peptide array binding signal intensity,[71],1
same,SPOT peptide array binding signal intensity,[72],3
same,SPOT peptide array binding signal intensity,[73],≤ 0
same,SPOT peptide array binding signal intensity,[74],≤ 0
